For 14 molecules, viability decrease (inhibition) results are on record in PubChem BioAssay.

Unmarked numbers belong to inactive results. Active and inactive are the calls of the source.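 How the source made its calls: active means compounds that lower survival of DLD-1 colon cancer cells in the luminescence readout, no cutoff given; inactive means the rest.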

A short description of the assay: NPC library primary testing for decreased DLD-1 cell viability via CellTiter-Glo (AID 1117346). The following applies: DLD-1 viability, CellTiter-Glo luminescence; at 20 µM (top of the series). For orientation: In ATP-based viability assays light output follows the ATP content of the culture.
For the molecule `CCC(=O)Nc1ccc(O)cc1`, the viability decrease (inhibition) is 14.6%. The figure for `COC(=O)c1cc(S(C)(=O)=O)ccc1OC` is -1.9%. With `Cc1cccc(N(C)C(=S)Oc2ccc3c(c2)CCC3)c1`, the viability decrease (inhibition) is 55.5% (active). The value for `Nc1c(N=Nc2ccc(-c3ccc(N=Nc4cc(S(=O)(=O)O)c5ccccc5c4N)cc3)cc2)cc(S(=O)(=O)O)c2ccccc12` was -66.6%; that for `CCOC(=O)CN1CCCC1=O` was 1%. In the case of `COC(=O)[C@H]1[C@H]2C[C@@H]3c4[nH]c5cc(OC)ccc5c4CCN3C[C@H]2C[C@@H](OC(=O)COc2ccc(OC)cc2)[C@@H]1OC`, the viability decrease (inhibition) is 1.9%.

Take `CCCCN(CCCC)C(C(N)=O)c1ccc(OC)cc1` (centres undefined): the viability decrease (inhibition) was 2.6%.

Regarding `CN[C@@H]1[C@@H](O)[C@@H](O[C@@H]2[C@H](O)[C@H](O[C@H]3OC(CN)=CC[C@H]3N)[C@@H](N)C[C@H]2N)OCC1(C)O` (some centres undefined), the viability decrease (inhibition) is -8.2%.

`COc1ccc2c(c1)c(CC(=O)OC/C=C(\C)CC/C=C(\C)CCC=C(C)C)c(C)n2C(=O)c1ccc(Cl)cc1`: the viability decrease (inhibition) was -1.2%. Turning to `CCc1ccc(C(=O)C(C)CN2CCCCC2)cc1` (centres undefined), the viability decrease (inhibition) is -0.2%. With `O=C(O)c1cc(O)c2c(c1)[O][Bi][O]2`, the viability decrease (inhibition) is 0.3%.

`CCN(CC)CC(=O)Oc1ccc(NC(C)=O)cc1`: the viability decrease (inhibition) was -9.7%. For the molecule `C/C=C/c1ccc(O)c(OC)c1`, the viability decrease (inhibition) was 18.6%. For the molecule `O=C(/C=C/c1ccc(O)c(O)c1)O[C@@H]1C[C@@](OC(=O)/C=C/c2ccc(O)c(O)c2)(C(=O)O)C[C@@H](O)[C@@H]1O`, the viability decrease (inhibition) is -13.6%.
